PubChem BioAssay (NCATS)
Values without a mark were called inactive. Inconclusive results are not listed. The source made the active and inactive calls. Unless noted, the call rests on the fitted dose curve; in most records, active means well fitted curve in either direction with a large enough effect (not every such curve was filed as active); inconclusive means small, poorly fitted or top-dose-only effect, or another doubt; inactive means flat fitted curve, though single readings scatter.

Tests used:
[1] = AP1 Signaling Pathway (AID 357); details: ME-180 AP-1-bla reporter, EGF-induced, beta-lactamase ratio, 5 h; at 17.2 µM (top of the series) unless noted;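 further: ME-180 reporter cells stimulated with EGF at its EC50 level; on the % scale 0 is the no-effect control and ±100 the full control effect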
In short: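 A ratiometric CCF4 readout (405 nm excitation; 460 and 530 nm emission) quantified AP-1-driven beta-lactamase in ME-180 cells after 5 h with compound and EC50 EGF; AC50 values were derived for activators and inhibitors.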

[2] = NFAT Signaling Pathway (AID 444); details: Jurkat NFAT-bla M1, carbachol, beta-lactamase ratio, 5 h; at 17.2 µM (top of the series) unless noted;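 further: carbachol stimulus at about its EC50 of 1 µM final; on the % scale 0 is the no-effect control and ±100 the full control effect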
In short: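 Read-out: CCF4 FRET ratio (460 nm/530 nm) after 1 h RT dye loading, used for %activity and AC50 from titration series. Cells: Jurkat NFAT-β-lactamase/M1 line, treated with compound plus 1 uM carbachol for 5 h, 37 °C.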

[3] = Stat Signaling Pathway (AID 446); details: ME-180 (cervical carcinoma) SIE beta-lactamase reporter, IL-6 stimulated, 5 h; at 17.2 µM (top of the series) unless noted;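 further: ME-180 cervical cancer cells given 40 pM IL-6 alongside compound; SIE-controlled beta-lactamase reporter measured as 460/530 nm FRET emission ratio; on the % scale 0 is the no-effect control and ±100 the full control effect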
In short: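 Overnight-plated ME-180 cells bearing a STAT Inducible Element beta-lactamase reporter; 5 h co-exposure to compound and 40 pM IL-6; values normalized to 300 pM IL-6 and 125 nM JAK inhibitor controls.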

[4] = biological target: Glucocorticoid receptor (Homo sapiens) (UniProt P04150); test: GR-GFP Redistribution (AID 450;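 active means compounds whose dose series gives a full or clear partial fitted curve of increased nuclear translocation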; further: potency means the concentration at half of the fitted maximal effect)
Glucocorticoid receptor (Homo sapiens), sequence (P04150 whole entry, looked up): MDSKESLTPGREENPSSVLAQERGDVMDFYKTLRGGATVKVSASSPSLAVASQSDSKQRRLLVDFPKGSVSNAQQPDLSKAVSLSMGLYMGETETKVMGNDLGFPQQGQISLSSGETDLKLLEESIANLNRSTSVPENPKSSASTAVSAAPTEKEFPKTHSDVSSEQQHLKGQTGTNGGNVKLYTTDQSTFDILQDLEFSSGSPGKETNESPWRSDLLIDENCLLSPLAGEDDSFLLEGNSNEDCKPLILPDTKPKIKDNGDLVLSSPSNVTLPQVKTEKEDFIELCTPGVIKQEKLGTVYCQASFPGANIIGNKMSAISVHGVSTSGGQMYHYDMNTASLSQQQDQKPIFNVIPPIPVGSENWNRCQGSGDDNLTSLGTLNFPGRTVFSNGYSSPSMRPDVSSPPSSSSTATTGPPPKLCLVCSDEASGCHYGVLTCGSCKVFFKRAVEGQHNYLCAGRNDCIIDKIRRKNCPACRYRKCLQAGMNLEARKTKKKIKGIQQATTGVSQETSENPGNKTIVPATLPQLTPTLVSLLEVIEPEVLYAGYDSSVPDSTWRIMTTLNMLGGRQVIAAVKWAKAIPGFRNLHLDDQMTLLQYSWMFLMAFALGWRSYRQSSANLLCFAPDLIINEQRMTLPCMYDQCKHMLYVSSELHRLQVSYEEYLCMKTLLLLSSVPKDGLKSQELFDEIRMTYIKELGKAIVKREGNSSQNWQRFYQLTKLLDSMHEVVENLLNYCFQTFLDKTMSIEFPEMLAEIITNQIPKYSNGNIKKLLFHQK

| SMILES | activity change, negative = inhibition [1] [%] | activity change, negative = inhibition [2] | activity, negative = inhibition [3] [%] | Potency [4] [µM] |
| --- | --- | --- | --- | --- |
| Oc1ccc2ccccc2c1/C=N/n1cnnc1 | -5.14 | 6.11% | -0.766 | > 20.6 |
| CCCCC(=O)NC(Nc1ccc(C)cn1)(C(=O)OCC)C(F)(F)F (stereo not drawn) | 6.8 | -3.17% | -20.4 | > 20.6 |
| CCCSc1nnc2n(Cc3ccccc3)c(=O)c3c4c(sc3n12)CCC4 | 27.1 | 0.0627% | -7.18 | > 20.6 |
| Cc1ccc2cc(CN(C(=O)c3ccco3)c3ccccc3)c(=O)[nH]c2c1 | -24.5 | 2.15% | -2.89 | > 20.6 |
| CC(C)Cc1[nH]c(=O)c(C#N)c2c1CCCC2 | 3.62 | 2.23% | 8.54 | > 20.6 |
| CCOC(=O)C(OC(=O)c1sc(=S)n(C)c1C)C(C)=O (stereo not drawn) | 18 | 6.69% | 9.46 | > 20.6 |
| COc1ccc(C2Nc3ccccc3C(=O)N2Cc2ccco2)cc1CN1C(=O)c2ccccc2C1=O (stereo not drawn) | -19.7 | -14.1% | -19.4 | > 20.6 |
| CC(NC(=O)Nc1nnc(C(F)(F)F)s1)(C(F)(F)F)C(F)(F)F | -3.33 | 0.893% | 0.617 | > 20.6 |
| O=C(NCCCn1ccnc1)c1cccnc1 | 14.4 | -7.91% | 6.38 | > 20.6 |
| CCc1cc(=O)oc2cc(C)c(CN3CCCC(C)C3)c(O)c12 (stereo not drawn) | 1.74 | -12.2% | -15.7 | > 20.6 |
| CCN(CC)C(=O)C1CCN(c2ncnc3c2cnn3-c2ccc(C)cc2C)CC1 | -10.6 | 7.48% | -7.04 | > 20.6 |
| O=C(Cc1cscn1)c1ccc(O)cc1O | 4.71 | 4.07% | 12.7 | > 20.6 |
| COc1cc(S(=O)(=O)N2CCN(C)CC2)c(OC)cc1Br | 9.1 | -13.8% | 3.25 | > 20.6 |
| CCOc1c(C)cc2[nH]c(CCC(=O)O)nc2c1C | 7.73 | -1.66% | 7.03 | > 20.6 |
| Cc1cc(N2C(=O)C(=O)/C(=C(/O)c3ccccc3)C2c2cccs2)no1 (stereo not drawn) | -22.3 | 19% | -21 | > 20.6 |
| Cc1cc2nncn2c(Cc2ccccc2)n1 | -3.42 | -3.53% | -8.81 | > 20.6 |
| O=C(O)c1cc2sccc2s1 | -0.721 | -6.24% | 2.27 | > 20.6 |
| O=C1C2CC=C(Cl)CC2C(=O)N1CNc1ccccn1 (stereo not drawn) | -0.589 | -12.9% | 7.34 | > 20.6 |
| CC(C(=O)N1CCCCC1)N1C(=O)c2ccccc2C1=O (stereo not drawn) | 0.952 | 8.42% | 3.42 | > 20.6 |
| COc1ccccc1N(Cc1cc2cccc(C)c2[nH]c1=O)C(=O)C(C)C | -14.8 | 11.3% | -8.46 | > 20.6 |
| CC1CN(c2oc(-c3ccccc3Cl)nc2C#N)CC(C)O1 (stereo not drawn) | 6.37 | -6.23% | 9.86 | > 20.6 |
| O=C(COc1ccc(Cl)cc1)Nc1ccccc1CO | 6.8 | 6.35% | 0.225 | > 20.6 |
| CCOC(=O)C(Oc1ccc(=O)[nH]n1)C(C)=O (stereo not drawn) | 3.6 | 5.95% | 2.15 | > 20.6 |
| O=S(CCc1ccncc1)Cc1ccccc1 (stereo not drawn) | 9.28 | 26% | 2.34 | > 20.6 |
| O=C(NC1CCS(=O)(=O)C1)N1CCCCC1 (stereo not drawn) | -10.9 | -4.07% | 9 | > 20.6 |
| Oc1ccc2ccccc2c1C=NC12CN3CCN(CN(C3)C1)C2 | 6.89 | -22.1% | -13.6 | > 20.6 |

| SMILES | activity change, negative = inhibition [1] [%] | activity change, negative = inhibition [2] | activity, negative = inhibition [3] [%] | Potency [4] [µM] |
| --- | --- | --- | --- | --- |
| CC(=O)c1cccc(N=C2NC(=O)C(CO)(CO)S2)c1 | 3.54 | -3.93% | 4.42 | > 20.6 |
| CC(C)C1Cc2c(C#N)c(N)sc(=S)c2CO1 (stereo not drawn) | -19.3 | -23.4% | 1.85 | > 20.6 |
| c1ccc(OCc2nn3c(C4CCCCC4)nnc3s2)cc1 | -8.37 | 0.0415% | 8.07 | > 20.6 |
| Cc1cc(C)c2nc(SCCC#N)nc(C)c2c1 | -4.73 | 11.8% | 6.57 | > 20.6 |
| Cn1c(=O)c2c(nc(NCc3ccco3)n2Cc2ccccc2Cl)n(C)c1=O | 16.7 | 2.77% | -14.8 | > 20.6 |
| Cn1c2c(c(=O)n(C)c1=O)C(NC(=O)c1cccs1)(C(F)(F)F)C(=O)N2 (stereo not drawn) | -2.19 | 12.3% | 5.6 | > 20.6 |
| Fc1cc(F)c(F)c(SCCc2ccncc2)c1F | -7.09 | -5.43% | -0.589 | > 20.6 |
| CCOC(=O)CNC(=O)CCCCCC(=O)NCC(=O)OCC | 7.11 | 1.76% | 7.81 | > 20.6 |
| O=C(O)CC(NC(=O)COc1ccc(Cl)cc1Cl)C(=O)O (stereo not drawn) | 7.75 | 6.45% | 1.25 | > 20.6 |
| O=C1C=C(O)CC(c2ccc(Cl)c(Cl)c2)C1 (stereo not drawn) | 7.55 | -10.9% | -4.42 | > 20.6 |
| CCOC(=O)c1cc(C)n(Cc2cccc(OC)c2OC)c1C | -16.9 | -21.6% | -14.9 | > 20.6 |
| COc1ccc(/C(O)=C2\C(=O)C(=O)N(CCN3CCOCC3)C2c2ccccc2OC)cc1 (stereo not drawn) | -4.72 | 15.6% | -2.59 | > 20.6 |
| COC(=O)c1c(-n2cnnn2)sc(C)c1C | -20.5 | 2.79% | 6.13 | > 20.6 |
| Cc1cccc(-n2ncc3c(NCCN4CCOCC4)ncnc32)c1 | 1.48 | 8.91% | 4.97 | > 20.6 |
| Cn1c(=O)n(CC(=O)Nc2ccccc2)c2ccccc21 | -5.57 | -4.15% | -7.48 | > 20.6 |
| C=CCOc1ccc(C2/C(=C(\O)c3ccc(F)cc3)C(=O)C(=O)N2CCCN(C)C)cc1 (stereo not drawn) | 4.74 | -5.15% | 17 | > 20.6 |
| O=C(NCc1ccccc1)c1ccc(=O)[nH]n1 | 2.35 | -2.12% | 5.54 | > 20.6 |
| Cc1c(NC(=O)C(CC(=O)O)NCc2ccco2)c(=O)n(-c2ccccc2)n1C (stereo not drawn) | -3.94 | 5.18% | 1.34 | > 20.6 |
| CCC(NC(=O)Nc1nnc(C(F)(F)F)s1)(C(F)(F)F)C(F)(F)F | 18.4 | -115% (active) | -38.4 | > 20.6 |
| CC1(C)Cc2c(c(-c3ccccc3)[nH]c(=O)c2C#N)CS1 | -0.182 | 2.27% | -8.62 | > 20.6 |
| COc1ccc2c(c1)C1(C)CC(C)(C)N2C(=O)N1c1ccccc1 (stereo not drawn) | -24.6 | 24.8% | -17.2 | > 20.6 |
| Cn1cc(Cl)nc1C(O)c1ccccc1 (stereo not drawn) | 2.37 | -2.26% | 6.92 | > 20.6 |
| Cc1ccc(OCC(=O)NCC(=O)n2nc(C)cc2C)cc1 | -4.61 | -11.6% | -3.12 | > 20.6 |
| Cc1nc(N2CCOCC2)c(C#N)c2c1COC(C)(C)C2 | 0.635 | 2.49% | 7.32 | > 20.6 |
| Cc1ccc(-n2c(N)c(C(N)=O)sc2=S)cc1 | 6.9 | 9.14% | -24.5 | > 20.6 |
| CCN(CC)CCCN1C(=O)C(=O)/C(=C(/O)c2ccc(Cl)cc2)C1c1ccccn1 (stereo not drawn) | -3.4 | 5.22% | -0.716 | > 20.6 |
